Assay results taken from publication PMC11062922 (Nature Chemical Biology, 2023).
Like-named read-outs stand apart in the source and are kept apart here.

Key:
Set-up in all cases: species or system human, MV4-11 + K-562 + COLO205 + SK-N-BE2 + OVCAR-8
CDC42BPA = conditions: read-out: apparent Kd; compound concentrations:100 nM and 1000 nM (sheet 'Samples'); n = 1
CDC42BPB = conditions: read-out: apparent Kd, n = 1
CHEK1 = conditions: read-out: apparent Kd; compound concentrations:100 nM and 1000 nM (sheet 'Samples'); n = 1
GSK3A = conditions: read-out: apparent Kd; compound concentrations:100 nM and 1000 nM (sheet 'Samples'); n = 1
LATS1 = conditions: read-out: apparent Kd; compound concentrations:100 nM and 1000 nM (sheet 'Samples'); n = 1
MELK = conditions: read-out: apparent Kd, n = 1
PIM1 = conditions: read-out: apparent Kd; compound concentrations:100 nM and 1000 nM (sheet 'Samples'); n = 1
PKN1 = conditions: read-out: apparent Kd; compound concentrations:100 nM and 1000 nM (sheet 'Samples'); n = 1
PKN2 = conditions: read-out: apparent Kd; compound concentrations:100 nM and 1000 nM (sheet 'Samples'); n = 1
PRKCA = conditions: read-out: apparent Kd; compound concentrations:100 nM and 1000 nM (sheet 'Samples'); n = 1
PRKCB = conditions: read-out: apparent Kd; compound concentrations:100 nM and 1000 nM (sheet 'Samples'); n = 1
PRKCD = conditions: read-out: apparent Kd; compound concentrations:100 nM and 1000 nM (sheet 'Samples'); n = 1
PRKCI = conditions: read-out: apparent Kd; compound concentrations:100 nM and 1000 nM (sheet 'Samples'); n = 1
PRKCZ = conditions: read-out: apparent Kd; compound concentrations:100 nM and 1000 nM (sheet 'Samples'); n = 1
PRKG1 = conditions: read-out: apparent Kd; compound concentrations:100 nM and 1000 nM (sheet 'Samples'); n = 1
PRKX = conditions: read-out: apparent Kd; compound concentrations:100 nM and 1000 nM (sheet 'Samples'); n = 1
ROCK2 = conditions: read-out: apparent Kd; compound concentrations:100 nM and 1000 nM (sheet 'Samples'); n = 1
RPS6KA5 = conditions: read-out: apparent Kd; compound concentrations:100 nM and 1000 nM (sheet 'Samples'); n = 1
RPS6KB1 = conditions: read-out: apparent Kd; compound concentrations:100 nM and 1000 nM (sheet 'Samples'); n = 1
CDC42BPG = conditions: read-out: apparent Kd, n = 1
MAPK11 = conditions: read-out: apparent Kd; compound concentrations: 100 nM and 1000 nM (sheet 'Samples'), CATDS: 0.59050582210334401; n = 1
MAPK14 = conditions: read-out: apparent Kd; compound concentrations: 100 nM and 1000 nM (sheet 'Samples'), CATDS: 0.223513912329704; n = 1
MAPKAPK2 = conditions: read-out: apparent Kd; compound concentrations: 100 nM and 1000 nM (sheet 'Samples'), CATDS: 0.33085096444850498; n = 1
CDKL5 = conditions: read-out: apparent Kd; compound concentrations:100 nM and 1000 nM (sheet 'Samples'); n = 1
GRK6 = conditions: read-out: apparent Kd; compound concentrations:100 nM and 1000 nM (sheet 'Samples'); n = 1
PKN3 = conditions: read-out: apparent Kd; compound concentrations:100 nM and 1000 nM (sheet 'Samples'); n = 1
PRKAA1 = conditions: read-out: apparent Kd; compound concentrations:100 nM and 1000 nM (sheet 'Samples'); n = 1
PRKACA = conditions: read-out: apparent Kd; compound concentrations:100 nM and 1000 nM (sheet 'Samples'); n = 1
PRKACB = conditions: read-out: apparent Kd; compound concentrations:100 nM and 1000 nM (sheet 'Samples'); n = 1
PRKAG1 = conditions: read-out: apparent Kd; compound concentrations:100 nM and 1000 nM (sheet 'Samples'); n = 1
PRKAG2 = conditions: read-out: apparent Kd; compound concentrations:100 nM and 1000 nM (sheet 'Samples'); n = 1
PRKX;PRKY = conditions: read-out: apparent Kd; compound concentrations:100 nM and 1000 nM (sheet 'Samples'); n = 1
ROCK1 = conditions: read-out: apparent Kd; compound concentrations:100 nM and 1000 nM (sheet 'Samples'); n = 1
CIT = conditions: read-out: apparent Kd; compound concentrations: 100 nM and 1000 nM (sheet 'Samples'), CATDS: 0.106368492262706; n = 1
CLK1 = conditions: read-out: apparent Kd; compound concentrations: 100 nM and 1000 nM (sheet 'Samples'), CATDS: 0.214527954353402; n = 1
CLK4 = conditions: read-out: apparent Kd; compound concentrations: 100 nM and 1000 nM (sheet 'Samples'), CATDS: 0.24205596503661; n = 1
MARK3 = conditions: read-out: apparent Kd; compound concentrations: 100 nM and 1000 nM (sheet 'Samples'), CATDS: 9.9321002689151103E-2; n = 1
PHKG2 = conditions: read-out: apparent Kd; compound concentrations: 100 nM and 1000 nM (sheet 'Samples'), CATDS: 0.61617859145014098; n = 1
EGFR = conditions: read-out: apparent Kd, compound concentrations: 100 nM and 1000 nM (sheet 'Samples'), n = 1
FLT3 = conditions: read-out: apparent Kd; compound concentrations:100 nM and 1000 nM (sheet 'Samples'); n = 1
CAMKK2 = conditions: read-out: apparent Kd; compound concentrations: 100 nM and 1000 nM (sheet 'Samples'), CATDS: 0.352133758471873; n = 1
CDC42 = conditions: read-out: apparent Kd; compound concentrations:100 nM and 1000 nM (sheet 'Samples'); n = 1
CDK7 = conditions: read-out: apparent Kd; compound concentrations:100 nM and 1000 nM (sheet 'Samples'); n = 1
ERCC2 = conditions: read-out: apparent Kd; compound concentrations:100 nM and 1000 nM (sheet 'Samples'); n = 1
FER = conditions: read-out: apparent Kd; compound concentrations:100 nM and 1000 nM (sheet 'Samples'); n = 1
GAK = conditions: read-out: apparent Kd; compound concentrations:100 nM and 1000 nM (sheet 'Samples'); n = 1
HSP90B1 = conditions: read-out: apparent Kd; compound concentrations:100 nM and 1000 nM (sheet 'Samples'); n = 1
TNK2 = conditions: read-out: apparent Kd; compound concentrations:100 nM and 1000 nM (sheet 'Samples'); n = 1
CAMK4 = conditions: read-out: apparent Kd; compound concentrations:100 nM and 1000 nM (sheet 'Samples'); n = 1
CDK10 = conditions: read-out: apparent Kd; compound concentrations:100 nM and 1000 nM (sheet 'Samples'); n = 1
CDK6 = conditions: read-out: apparent Kd; compound concentrations:100 nM and 1000 nM (sheet 'Samples'); n = 1
MAPK9 = conditions: read-out: apparent Kd; compound concentrations:100 nM and 1000 nM (sheet 'Samples'); n = 1
CAMK2B = conditions: read-out: apparent Kd; compound concentrations: 100 nM and 1000 nM (sheet 'Samples'), CATDS: 0.45537516387232402; n = 1
TGFBR2 = conditions: read-out: apparent Kd; compound concentrations: 100 nM and 1000 nM (sheet 'Samples'), CATDS: 0.26695766684010303; n = 1
[1] = compound concentrations:100 nM and 1000 nM (sheet 'Samples')

## CCn1c(-c2nonc2N)nc2cncc(CNC3CCNCC3)c21 [SB-747651A]
CDC42BPA
  potency estimated from few doses: 1740 nM
CDC42BPB; [1]
  potency estimated from few doses: 1900 nM
CHEK1
  potency estimated from few doses: 2160 nM
GSK3A
  potency estimated from few doses: 1100 nM
LATS1
  potency estimated from few doses: 782 nM
MELK; [1]
  potency estimated from few doses: 655 nM
PIM1
  potency estimated from few doses: 1120 nM
PKN1
  potency estimated from few doses: 40 nM
PKN2
  potency estimated from few doses: 94.5 nM
PRKCA
  potency estimated from few doses: 197 nM
PRKCB
  potency estimated from few doses: 153 nM
PRKCD
  potency estimated from few doses: 632 nM
PRKCI
  potency estimated from few doses: 1480 nM
PRKCZ
  potency estimated from few doses: 2000 nM
PRKG1
  potency estimated from few doses: 702 nM
PRKX
  potency estimated from few doses: 1590 nM
ROCK2
  potency estimated from few doses: 36.2 nM
RPS6KA5
  potency estimated from few doses: 96.1 nM
RPS6KB1
  potency estimated from few doses: 22.2 nM

## Nc1c(C(=O)c2cccc(-c3ccc[n+]([O-])c3)c2)cnn1-c1ccc(F)cc1F [RO1166259-000]
CDC42BPG; compound concentrations: 100 nM and 1000 nM (sheet 'Samples'), CATDS: 0.14684216194917399
  potency estimated from few doses: 1410 nM
MAPK11
  potency estimated from few doses: 10.2 nM
MAPK14
  potency estimated from few doses: 100 nM
MAPKAPK2
  potency estimated from few doses: 31.2 nM

## COc1ccc(C[C@@H](CN)NC(=O)c2cc(Br)c(-c3ccnc4[nH]ccc34)s2)cc1.COc1ccc(C[C@@H](CN)NC(=O)c2cc(Br)c(-c3ccnc4[nH]ccc34)s2)cc1.Cl.Cl [GSK1389063A]
CDC42BPA
  potency estimated from few doses: 757 nM
CDC42BPB; [1]
  potency estimated from few doses: 80.7 nM
CDC42BPG; [1]
  potency estimated from few doses: 21.2 nM
CDKL5
  potency estimated from few doses: 1370 nM
GRK6
  potency estimated from few doses: 93 nM
LATS1
  potency estimated from few doses: 287 nM
PKN1
  potency estimated from few doses: 339 nM
PKN2
  potency estimated from few doses: 897 nM
PKN3
  potency estimated from few doses: 921 nM
PRKAA1
  potency estimated from few doses: 1570 nM
PRKACA
  potency estimated from few doses: 11.7 nM
PRKACB
  potency estimated from few doses: 23.5 nM
PRKAG1
  potency estimated from few doses: 976 nM
PRKAG2
  potency estimated from few doses: 863 nM
PRKCA
  potency estimated from few doses: 2340 nM
PRKCD
  potency estimated from few doses: 1750 nM
PRKG1
  potency estimated from few doses: 27.3 nM
PRKX;PRKY
  potency estimated from few doses: 127 nM
ROCK1
  potency estimated from few doses: 17.9 nM
ROCK2
  potency estimated from few doses: 21.5 nM
RPS6KA5
  potency estimated from few doses: 899 nM
RPS6KB1
  potency estimated from few doses: 130 nM

## FC1=CC(C3=NC2=CC(OC)=C(OC)C=C2C(N[C@H]4[C@H]([C@](C)(O)C)CNC4)=N3)=C(O)C=C1.Cl.Cl [CCT241533]
CDC42BPB; compound concentrations: 100 nM and 1000 nM (sheet 'Samples'), CATDS: 0.117626319285852
  potency estimated from few doses: 1010 nM
CIT
  potency estimated from few doses: 1490 nM
CLK1
  potency estimated from few doses: 163 nM
CLK4
  potency estimated from few doses: 121 nM
MARK3
  potency estimated from few doses: 2010 nM
MELK; compound concentrations: 100 nM and 1000 nM (sheet 'Samples'), CATDS: 9.4221597644958896E-2
  potency estimated from few doses: 2590 nM
PHKG2
  potency estimated from few doses: 20.8 nM

## CS(=O)(=O)CCNCc1ccc(-c2ccc3ncnc(Nc4ccc(OCc5cccc(C(F)(F)F)c5)cc4)c3c2)o1.Cl [GW567808A]
CDC42BPG; [1]
  potency estimated from few doses: 1820 nM
EGFR; CATDS: 0.39562285113590601
  potency estimated from few doses: 995 nM
FLT3
  potency estimated from few doses: 1430 nM

## CN(C)C(=O)O[C@H]1CN[C@H](C#Cc2cc3ncnc(Nc4ccc(OCc5cccc(F)c5)c(Cl)c4)c3s2)C1 [GSK182497A]
CAMKK2
  potency estimated from few doses: 2010 nM
EGFR; CATDS: 0.86194262245046105
  potency estimated from few doses: 175 nM

## Cl.Cl.NC[C@H](Cc1ccc(C(F)(F)F)cc1)NC(=O)c1cc(Br)c(-c2ccnc3[nH]ccc23)s1.NC[C@H](Cc1ccc(C(F)(F)F)cc1)NC(=O)c1cc(Br)c(-c2ccnc3[nH]ccc23)s1 [GSK1487252A]
CDC42BPB; [1]
  potency estimated from few doses: 2460 nM
PKN1
  potency estimated from few doses: 2080 nM
PRKACA
  potency estimated from few doses: 20.5 nM
PRKACB
  potency estimated from few doses: 60.6 nM
PRKG1
  potency estimated from few doses: 30.2 nM
PRKX;PRKY
  potency estimated from few doses: 593 nM
ROCK1
  potency estimated from few doses: 217 nM
ROCK2
  potency estimated from few doses: 180 nM
RPS6KB1
  potency estimated from few doses: 461 nM

## Cc1ccc2c(-c3ccnc(Nc4ccc(C(F)(F)F)cc4)n3)cnn2n1 [GW819776X]
CDC42
  potency estimated from few doses: 1650 nM
CDK7
  potency estimated from few doses: 1750 nM
ERCC2
  potency estimated from few doses: 898 nM
FER
  potency estimated from few doses: 1180 nM
GAK
  potency estimated from few doses: 1400 nM
HSP90B1
  potency estimated from few doses: 99.9 nM
TNK2
  potency estimated from few doses: 1050 nM

## FC(F)(F)c1cc(Nc2nccc(-c3c(-c4ccc(Cl)cc4)nn4ncccc34)n2)ccc1Cl [GW829351X]
CAMK4
  potency estimated from few doses: 2170 nM
CDK10
  potency estimated from few doses: 1110 nM
CDK6
  potency estimated from few doses: 1600 nM
HSP90B1
  potency estimated from few doses: 114 nM
MAPK9
  potency estimated from few doses: 1950 nM

## CC(=O)c1cccc(NC(=O)NC2CCN(c3ccnc(Nc4ccc(F)cc4)n3)C2)c1 (stereo not drawn) [GSK1379710A]
CAMK2B
  potency estimated from few doses: 658 nM
CDC42BPG; compound concentrations: 100 nM and 1000 nM (sheet 'Samples'), CATDS: 0.32700083085172899
  potency estimated from few doses: 1220 nM
TGFBR2
  potency estimated from few doses: 2000 nM
